# Compounds without any hit were thinned out: in the full panel of roughly 83,000, 20% have a hit.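 Single-concentration screen, 48 h exposure, 96-well plates. Endpoint: percent growth. Below 10 = active.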 Unmarked numbers belong to inactive results. Calls of active or inactive are those of the source.
# How the values were obtained:
# Test in all cases: NCI-60 one-dose screen, 48 h (100 = growth as untreated, 0 = no growth, -100 = all killed)
# Conditions in all cases: 10 µM unless noted
# DU-145 prostate = tested on: DU-145 prostate
# K-562 leukemia = tested on: K-562 leukemia
# MALME-3M melanoma = tested on: MALME-3M melanoma
# MDA-MB-231 breast = tested on: MDA-MB-231 breast
# SF-268 CNS = tested on: SF-268 CNS
# SF-295 CNS = tested on: SF-295 CNS
# SF-539 CNS = tested on: SF-539 CNS
# M14 melanoma = tested on: M14 melanoma
Compound,growth (DU-145 prostate),growth (K-562 leukemia),growth (MALME-3M melanoma),growth (MDA-MB-231 breast),growth (SF-268 CNS),growth (SF-295 CNS),growth (SF-539 CNS),growth (M14 melanoma)
NC1=Nc2ccccc2N(O)N1,113%,96.7%,97%,102%,98.1%,102%,96.3%,103%
CC(N)C(Cc1ccc(Cl)cc1)c1ccc(Cl)cc1 (stereo unspecified),61%,0.46% (active),80.3%,35.5%,62.6%,84.9%,80.8%,47.6%
CSc1nc2ncnc(SC)c2[nH]1,110%,100%,110%,107%,102%,102%,103%,97.9%
Clc1nc(Cl)c2ncn(CC#CCn3cnc4c(Cl)nc(Cl)nc43)c2n1,-87.2% (active),-13% (active),-74.5% (active),-52.6% (active),-37.8% (active),5.67% (active),-65.7% (active),7.78% (active)
CC(=O)OC1Oc2ccccc2-c2oc(=O)c(-c3cc4ccc(N(C)C)cc4oc3=O)cc21 (stereo unspecified),19.1%,1.45% (active),4.74% (active),59.5%,73.1%,6.73% (active),69.4%,47.2%
CC1(C=O)NC(=O)NC1=O (stereo unspecified),111%,103%,118%,103%,101%,103%,103%,103%
COc1ccc(-c2nc(N)ncc2Oc2ccccc2OC)c(O)c1,34.9%,12.2%,48%,51.9%,46.3%,-0.599% (active),8.99% (active),12.5%
N#Cc1c(NC(=O)c2cccs2)[n+]([O-])c2ccc(F)cc2[n+]1[O-],103%,91.3%,92.4%,87.2%,101%,100%,98.1%,101%
O=C1CC(c2cccc(F)c2)c2c(n[nH]c2-c2ccc(Cl)cc2)N1 (stereo unspecified),102%,96.4%,99.4%,80.4%,94.1%,91.8%,91.3%,100%
COc1ccc(C2OC(c3cc(-c4cc5ccccc5o4)nn3-c3ccccc3)=NN2C(C)=O)cc1 (stereo unspecified),101%,93.1%,107%,95.9%,97.7%,100%,98.6%,99%
CCN(CC)C(=O)C[N+](C)(C)CCOC(c1ccccc1)c1ccccc1,103%,109%,98.5%,117%,103%,99.5%,102%,100%
CCCc1cc2cc(-n3nc(C)c4c3CC(C)(C)CC4=O)cc(NC3CCC(O)CC3)c2c(=O)[nH]1 (stereo unspecified),38.8%,10%,29.9%,-0.14% (active),50.2%,-35.6% (active),37.8%,23.6%
COc1ccc2c(c1OC)C(=O)O[C@@H]2[C@H]1c2c(c(C#CC#Cc3ccc(F)c(F)c3)c3c(c2OC)OCO3)CCN1C,103%,87.1%,91%,90.9%,95.9%,95.6%,94.9%,90.6%
C[N+](C)(CCOC(c1ccccc1)c1ccccc1)CC(=O)OCc1ccccc1,105%,126%,99.7%,113%,106%,103%,105%,91.3%
ClCc1ccc(-c2ccc(Cn3cnc4c(Cl)nc(Cl)nc43)cc2)cc1,-93.4% (active),9.48% (active),-20% (active),-37.7% (active),-13.5% (active),-74.2% (active),-86.9% (active),48.3%
Cc1ccc(N=C2CSc3nnc(-c4csc5c4CCCC5)n3N2)cc1,25.4%,10.7%,70.6%,43%,40.8%,-6.51% (active),-2.46% (active),5.9% (active)

Compound,growth (DU-145 prostate),growth (K-562 leukemia),growth (MALME-3M melanoma),growth (MDA-MB-231 breast),growth (SF-268 CNS),growth (SF-295 CNS),growth (SF-539 CNS),growth (M14 melanoma)
Cc1cccc(NC(=O)[C@@H]2c3ccccc3C(=O)N(c3ccc(Cl)cc3)[C@H]2c2ccc(Cl)cc2)n1,79.8%,47.7%,61.1%,32.1%,62.8%,24.1%,71%,45.8%
C=C1C(=O)O[C@H]2[C@H]1CC/C(Cn1cc(-c3cc(C)c(C)cc3C)nn1)=C\CC[C@@]1(C)O[C@@H]21,-100% (active),-10.7% (active),-79.8% (active),-73.7% (active),-54.5% (active),59.8%,-82.9% (active),-57.3% (active)
C=CCC(=O)N[C@H](/C=C/C(=O)O)Cc1ccc(-c2cc(Cl)cc(Cl)c2)cc1,106%,96.7%,99.9%,97.9%,98.7%,101%,94.6%,92.2%
COc1cc2c(cc1OCCCCCCN1CCN(c3ncnc4ccccc34)CC1)N=CC1CCCN1C2=O (stereo unspecified),4.65% (active),-15.9% (active),-65.9% (active),-29.1% (active),-2.27% (active),-45.5% (active),-56.3% (active),-85.5% (active)
CC[n+]1c(/C=C/C=C2\N(C)c3ccccc3C2(C)C)sc2ccccc21,20.3%,2.44% (active),13.6%,8.67% (active),25.6%,-6.72% (active),19.9%,12.6%
CCOC(=O)C1=C(C)N=C2Sc3cccc(OC)c3N2[C@H]1c1ccccn1,105%,101%,91.2%,90.6%,94.2%,101%,103%,103%
NN1C(=O)CSC1=S,108%,101%,109%,105%,95.9%,105%,105%,97.6%
Cc1nn(-c2nc3ccccc3[nH]2)c2c1C(c1ccc(OCc3ccc(F)cc3)cc1)CC(=O)N2 (stereo unspecified),96%,87.6%,81.3%,42.8%,46.7%,19%,56.7%,58.5%
CSC1=C(N)C(=O)c2[nH]cc(CO)c2C1=N,-94.8% (active),-24.1% (active),-96.1% (active),2.56% (active),-69.4% (active),-97.1% (active),-96.2% (active),-83.5% (active)
CCOC(=O)C1=C(C)N=C2Sc3cc(OC(F)(F)F)ccc3N2[C@H]1c1ccccn1,46.5%,21.9%,59.1%,53.9%,47.8%,22.2%,41%,27.3%
COc1c(C(NC(=O)c2ccccc2)c2sccc2C)cc(Cl)c2cccnc12 (stereo unspecified),108%,105%,108%,88.4%,100%,103%,106%,103%
COc1ccc(C2CC(=O)c3c(O)c(OC)c(OC)c(OC)c3O2)c(O)c1 (stereo unspecified),22.2%,13.9%,64.7%,24.9%,44.4%,7.86% (active),-7.78% (active),12.6%
CCCCN1CCCC[C@@H]1C(=O)N[C@H](C(=O)N(C)[C@H](CCc1nc(C(=O)N[C@@H](Cc2ccccc2)C[C@H](C)C(=O)OC)cs1)C(C)C)C(C)C,92.9%,22.9%,45.1%,71.5%,84.3%,49.4%,82.8%,49.9%
COC(=O)[C@]12CC[C@@H](C)[C@H](C)[C@@H]1C1=CC[C@@H]3[C@@]4(C)C(C#N)=CC(C)=C4CC[C@@]3(C)[C@]1(C)CC2,99.3%,84.5%,87.5%,85.4%,85.3%,85.4%,91.8%,77.2%
COC(=O)[C@]12CC[C@@H](C)[C@H](C)[C@@H]1C1=CC[C@@H]3[C@@]4(C)C(c5cnco5)=C[C@@](C)(CO)C4=CC[C@@]3(C)[C@]1(C)CC2,29.4%,30.8%,87.6%,58.8%,63%,31.2%,66.4%,63.4%
CCN1/C(=C/C=C/c2n(-c3ccccc3)c3ccc(-c4nc5ccccc5s4)cc3[n+]2CC)N(c2ccccc2)c2ccc(-c3nc4ccccc4s3)cc21,-47.9% (active),10.2%,-44.5% (active),16.9%,9.74% (active),-30.4% (active),-13.7% (active),-11.2% (active)

# Reference: PubChem BioAssay (NCI)
